PubChem BioAssay AID588402 (Sanford-Burnham Center for Chemical Genomics, 2011)
Among all 1,600 compounds or so, about 1,100 (69%) were called active. Rule as the data show it: active = inhibition above about 50%; inactive = the rest. So high a share suggests a set chosen from earlier hits. Not all results are given here.

biological target: Phospholipase A2 (Homo sapiens) (UniProt P04054); test: human phospholipase A2 activity blockers – biochemical, single concentration, uHTS hits, counter-screen for ATG4B inhibitor project (AID 588402); conditions: purified PLA2, NBD-C6-HPC fluorescence, 45 min; at 8.33 µM; stronger effect = higher value
Sequence (P04054 whole entry, looked up): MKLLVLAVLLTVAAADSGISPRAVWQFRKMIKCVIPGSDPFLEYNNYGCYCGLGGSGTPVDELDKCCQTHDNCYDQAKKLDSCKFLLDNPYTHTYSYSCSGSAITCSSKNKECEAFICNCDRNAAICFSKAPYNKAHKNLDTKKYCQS

Row | SMILES | inhibition
1 | Cc1c(NC(=S)NCc2ccc(F)cc2)cccc1[N+](=O)[O-] | 70.7% (active)
2 | CCN1CCN(c2c(Cl)cccc2NC(=O)c2ccc(Br)o2)CC1 | 61.6% (active)
3 | COc1ccc(/C=C2/CCCc3ccccc3C2=O)cc1 | 53.3% (active)
4 | CCCc1[nH]nc2c1C(c1ccc(OC(=O)c3ccco3)cc1)C(C#N)=C(N)O2 (stereo unspecified) | 67.4% (active)
5 | COc1ccc(/C=C2/SC(=O)N(CCCCCC(=O)Nc3ccccc3C(=O)O)C2=S)cc1 | 24.3% (inactive)
6 | c1ccc(C2=Nc3cccc4cccc(c34)N2)cc1 | 58.5% (active)
7 | Cc1ccc(CNC(=O)c2ccccc2CCc2ccccc2)cc1 | 45.9% (inactive)
8 | Cc1ccc(CSc2nc(-c3ccccc3)c(C#N)c(=O)[nH]2)cc1 | 32.1% (inactive)
9 | Cc1ccc(N=C2NC(=O)/C(=C/C=C/c3ccco3)S2)cc1C | 36.4% (inactive)
10 | CCOC(=O)c1c(-c2ccccc2)oc2cc(Br)c(O)c(C=O)c12 | 40.9% (inactive)
11 | CCc1nc(N2CCN(C(C)=O)CC2)c2c3c(sc2n1)CCCC3 | 52.4% (active)
12 | O=C(O)CCn1cc(/C=C/C(=O)c2ccc(Cl)cc2)c(-c2cccc(Br)c2)n1 | 43.2% (inactive)
13 | Cc1nc2ccccc2c(-c2ccccc2)c1C(=O)c1ccccc1 | 81.3% (active)
14 | COc1cccc(CNc2nc(C(F)(F)F)nc3ccccc23)c1 | 63.6% (active)
15 | CC(C)(C)C1CCc2c(sc3nc(SCC(N)=O)nc(N)c23)C1 (stereo unspecified) | 47.6% (inactive)
16 | Cc1ccc(NC(=O)CC2S/C(=N/N=C3\CCCc4ccccc43)NC2=O)cc1 (stereo unspecified) | 60% (active)
17 | CCCc1nc2c(c(=O)c3ccccc3n2C)c(=O)n1C1CCCCCC1 | -14.6% (inactive)
18 | CC(=O)Nc1ccc(C(=O)Nc2nc(-c3cc(C)n(Cc4ccccc4)c3C)cs2)cc1 | 38.2% (inactive)
19 | CCCC1=Nc2cc(C(=O)NCc3ccco3)ccc2Sc2ccccc21 | 46.3% (inactive)
20 | O=C(N[C@@H](Cc1c[nH]c2ccccc12)C(=O)O)OCC1c2ccccc2-c2ccccc21 | 72.1% (active)
21 | Cc1cccc(NC(=S)Nc2ccc(Cl)c(Cl)c2)c1 | 60.1% (active)
22 | Cc1c(Cl)cccc1NC(=O)Nc1ccc(C(=O)N2CCCC2)cc1 | 56.6% (active)
23 | CCc1cccc(C)c1N1C(=O)CN(Cc2ccccc2)C1=S | 92.4% (active)
24 | CCOc1ccc(-n2c(SC(C)C(=O)OC)nc3c(c2=O)SCC3)cc1 (stereo unspecified) | 56.4% (active)

Row | SMILES | inhibition
25 | Fc1ccc2[nH]c3c(N4CCN(Cc5ccc6c(c5)OCO6)CC4)ncnc3c2c1 | 48.4% (inactive)
26 | CN(C)Cc1ccc(F)cc1Sc1cc(Cl)ccc1Cl | 42.7% (inactive)
27 | COc1ccc(NC(=O)COc2ccc(C(=O)c3ccc(F)cc3)cc2)cc1S(N)(=O)=O | -4.37% (inactive)
28 | Cc1ccc(S(=O)(=O)N(CC(=O)Nc2cccc([N+](=O)[O-])c2)Cc2ccc(Cl)cc2)cc1 | 80.7% (active)
29 | Cc1cccc(C)c1-n1c(C)cc(/C=C2\C(=O)NN(c3ccccc3)C2=O)c1C | 63.7% (active)
30 | COc1cccc(/C=N/Nc2ccc(S(=O)(=O)Nc3ccccc3C(=O)O)cc2[N+](=O)[O-])c1O | 56.1% (active)
31 | Cc1cccc(C)c1N1CCN(S(=O)(=O)N2CCCCC2)CC1 | 54.3% (active)
32 | CN(Cc1c(F)cccc1Cl)S(=O)(=O)c1cccs1 | 58.8% (active)
33 | Cc1ccc(Nc2cc(=O)n(C3CCCCC3)c(=O)[nH]2)cc1C | 2.78% (inactive)
34 | COc1ccc2c(c1)CCc1c(C(=O)N3CCc4ccccc4C3)noc1-2 | 47.9% (inactive)
35 | O=C1c2ccccc2C(=O)N1Cc1cc(-c2ccccc2Cl)no1 | 64.2% (active)
36 | O=C(Nc1cccc(F)c1)NC1CCCc2ccccc21 (stereo unspecified) | 71.2% (active)
37 | O=C1N=C(N2CCc3ccccc3C2)S/C1=C\c1ccc(O)cc1 | 23.3% (inactive)
38 | Cc1ccc(-c2cc(C(=O)N3CCc4ccccc4C3)no2)cc1 | 43.8% (inactive)
39 | NC(=O)Cc1ccc2sc(-c3ccccc3)nc2c1 | 79.7% (active)
40 | COC(=O)c1c(NC(=O)COC(=O)[C@@H](NS(=O)(=O)c2ccccc2)C(C)C)sc2c1CCC2 | 81.7% (active)
41 | O=C(COC(=O)c1cc2c(s1)CCCC2)NCc1ccccc1Cl | 59.3% (active)
42 | Cc1cccc(NC(=S)NCCc2ccc(Cl)cc2)c1C | 57.9% (active)
43 | COc1cnc(-c2ccccn2)nc1Oc1ccc(C(C)(C)C)cc1 | 67.2% (active)
44 | O=C(Nc1nnc(SCc2ccccc2Cl)s1)c1cccc([N+](=O)[O-])c1 | 57.6% (active)
45 | CCc1ccc2c(c1)C(c1ccc([N+](=O)[O-])cc1)=NNC(c1ccccc1)=N2 | 24.1% (inactive)
46 | CC1CCN(C(=O)c2ccc(CSc3ccc(Cl)cc3)cc2)CC1 | 58.1% (active)
47 | CC1(OC(=O)C2CCCC2)C(=O)C=C2C=C(c3ccc(C#N)cc3)OC=C2C1=O (stereo unspecified) | 66.5% (active)
48 | COc1cccc(Cn2cc(/C=N/NC(=O)c3cc(O)cc(O)c3)c3ccccc32)c1 | 76.6% (active)

Row | SMILES | inhibition
49 | COc1ccc(Br)cc1C(=O)NC(=S)Nc1cc(-c2nc3ccccc3[nH]2)ccc1C | 74.1% (active)
50 | O=C1C(=O)N(CC2COc3ccccc3O2)c2ccccc21 (stereo unspecified) | 78.5% (active)
51 | CC(C)c1ccc2c(c1)c(SC(C)(C)C)c(CC(C)(C)C(=O)O)n2Cc1ccc(Cl)cc1 | 57.7% (active)
52 | Fc1cccc(Cl)c1CSc1ccc(-c2ccco2)nn1 | 49.5% (inactive)
53 | CCOC(=O)C(C)Sc1nc2ccccc2c(=O)n1CC1CCCCC1 (stereo unspecified) | 44.5% (inactive)
54 | Cc1c(Cl)c([N+](=O)[O-])nn1CCCC(=O)Nc1cc(Cl)ccc1Cl | 69.4% (active)
55 | Cc1ccc(Oc2cc(NC(=O)CCCn3nc(C)c([N+](=O)[O-])c3C)cc([N+](=O)[O-])c2)cc1 | 63% (active)
56 | NC(=O)Cc1ccc2c(c1)[nH]c1ccccc12 | 51% (active)
57 | Cc1c(Cl)cccc1NC(=S)NCc1ccc2c(c1)OCO2 | 62.1% (active)
58 | COC(=O)c1c(NC(=O)C2CC(C)=C(C)CC2C(=O)O)sc2c1CCCCC2 (stereo unspecified) | 68% (active)
59 | O=C(/C=C/c1ccc(Cl)cc1)N1CCN(c2ccccc2[N+](=O)[O-])CC1 | 53% (active)
60 | Cc1nn(-c2ccccc2)c(C)c1/C=N/NC(=O)CSc1nc2ccccc2c(=O)n1-c1ccccc1 | 31.8% (inactive)
61 | CC(C)c1nc(SCC(=O)Nc2cccc(C(=O)O)c2)c2c3c(sc2n1)CCCC3 | 70.6% (active)
62 | CCOC(=O)N/N=C/c1cn(Cc2ccccc2Cl)c2ccccc12 | 48.2% (inactive)
63 | Cc1ccc(Nc2ccc(C(N)=O)cc2[N+](=O)[O-])cc1 | 59.4% (active)
64 | CC(=O)c1c(C)n(-c2ccc(N(C)C)cc2)c2ccc(OCC(N)=O)cc12 | 82.6% (active)
65 | COc1ccc(C)cc1S(=O)(=O)N(CC(=O)Nc1cccc([N+](=O)[O-])c1)c1ccc(C)cc1 | 86.6% (active)
66 | S=C(NCCc1ccccc1)NCc1ccccc1Cl | 54.4% (active)
67 | COc1cccc(NC(=O)NCc2ccc(F)cc2)c1 | 52.3% (active)
68 | OC(CNCc1ccc(Cl)c(Cl)c1)c1ccccc1 (stereo unspecified) | 38.9% (inactive)
69 | CCCOc1ccc2c3c(c(=O)oc2c1OCCC)CCC3 | 40.9% (inactive)
70 | Oc1c(Cl)cc(Cl)c(Cl)c1Cc1c(O)c(Cl)cc(Cl)c1Cl | 82.7% (active)
71 | CCc1ccccc1NC(=O)/C(=C/c1ccccc1)c1ccccc1 | 61.7% (active)
72 | O=C(C(=O)N1CCc2ccccc2C1)c1c[nH]c2ccccc12 | 71% (active)

Row | SMILES | inhibition
73 | Cc1cccc(C)c1N1C(=O)CN(Cc2ccccc2)C1=S | 90.3% (active)
74 | O=c1c2sccc2nc(SCc2cc(=O)n3ccccc3n2)n1-c1ccc(Br)cc1 | 51.5% (active)
75 | COC(=O)N/N=C/c1cn(CCCOc2ccc(C)cc2)c2ccccc12 | 43% (inactive)
76 | CC(C)(C)c1ccc(OC2=CS(=O)(=O)c3ccccc32)cc1 | 55.9% (active)
77 | O=C1Nc2cc(Cl)c(Cl)cc2N(O)N1c1cc(Cl)cc(Cl)c1 | 39.8% (inactive)
78 | O=C(O)C(c1ccccc1)N1C(=O)/C(=C\c2ccc(-c3cccc(Cl)c3)o2)SC1=S (stereo unspecified) | 45% (inactive)
79 | O=C(CSc1nc(-c2ccccc2)cs1)Nc1cccc([N+](=O)[O-])c1 | 16.5% (inactive)
80 | Clc1ccccc1CSc1nnc(-c2ccco2)c(-c2ccco2)n1 | 34.9% (inactive)
81 | FC(F)(F)Oc1ccc(NC(=S)NCc2ccccc2)cc1 | 47.2% (inactive)
82 | Cc1ccc(-n2c(SCC(=O)N/N=C/C=C/c3ccccc3[N+](=O)[O-])nc3ccccc3c2=O)cc1 | 40.7% (inactive)
83 | Cc1ncc(CC(=O)n2cc(C(=O)c3cc(Cl)ccc3O)cn2)s1 | 84.3% (active)
84 | Cc1c(Cl)c([N+](=O)[O-])nn1Cc1ccc(C(=O)N/N=C\c2cc(Cl)ccc2O)o1 | 72.6% (active)
85 | COc1ccc(/C=C2\CCc3ccccc3C2=O)c(OC)c1OC | 23.1% (inactive)
86 | O=C(COC(=O)/C(=C/c1cccs1)c1cccs1)NCc1ccccc1Cl | 68.2% (active)
87 | O=C(N/N=C/c1coc2ccccc2c1=O)c1cc2ccccc2o1 | 55.8% (active)
88 | Cc1ccc(C2=Nc3c(ccc4ccccc34)C(c3ccncc3)=NN2)cc1 | 68.7% (active)
89 | CCOc1ccc2c(c1)C(c1ccc(C)cc1)=NNC(c1ccc(C)cc1)=N2 | 74.7% (active)
90 | Cc1nc(SCC(=O)N2CCc3ccccc3C2)c2c(C)c(C)sc2n1 | 76.5% (active)
91 | NC(=O)c1sc2nc3c(c(-c4ccccc4)c2c1N)CCC3 | 46.6% (inactive)
92 | O=C(NCc1ccccc1)[C@H]1C[C@@H]1[C@H](NP(=O)(c1ccccc1)c1ccccc1)c1ccccc1 | 79% (active)
93 | Cc1cccc(C2c3[nH]c4ccccc4c3CCN2C(=O)c2cc(-c3cccn3C)n[nH]2)n1 (stereo unspecified) | 75.6% (active)
94 | CCOC(=O)c1c(C)[nH]c2c1-c1ccccc1C(=O)C2=O | -20.8% (inactive)
95 | FC(F)(F)c1cccc(NC(=S)Nc2cccc(Cl)c2)c1 | 70.8% (active)
96 | CC1=C/C(=N\S(=O)(=O)c2ccccc2)C(C(C)C)=CC1=O | 84.4% (active)
